Reference: the supplement of paper PMC11732987, “Enantioselective OTUD7B fragment discovery through chemoproteomics screening and high-throughput optimisation” (Communications Chemistry, 2025)

Assays:
Test in all cases: log2 ratio of Biotin-Ahx-Ub-VS probe labelling (fragment/DMSO); higher = less target engagement (more negative = stronger competition), active = hit call of the paper (q ≤ 0.05, log2 ratio ≤ -1)
Details in all cases: compound concentration: 200 uM; treatment time: 3 h
USP42 = target: T1, USP42 (UniProt Q9H9J4)
T1 sequence (whole entry): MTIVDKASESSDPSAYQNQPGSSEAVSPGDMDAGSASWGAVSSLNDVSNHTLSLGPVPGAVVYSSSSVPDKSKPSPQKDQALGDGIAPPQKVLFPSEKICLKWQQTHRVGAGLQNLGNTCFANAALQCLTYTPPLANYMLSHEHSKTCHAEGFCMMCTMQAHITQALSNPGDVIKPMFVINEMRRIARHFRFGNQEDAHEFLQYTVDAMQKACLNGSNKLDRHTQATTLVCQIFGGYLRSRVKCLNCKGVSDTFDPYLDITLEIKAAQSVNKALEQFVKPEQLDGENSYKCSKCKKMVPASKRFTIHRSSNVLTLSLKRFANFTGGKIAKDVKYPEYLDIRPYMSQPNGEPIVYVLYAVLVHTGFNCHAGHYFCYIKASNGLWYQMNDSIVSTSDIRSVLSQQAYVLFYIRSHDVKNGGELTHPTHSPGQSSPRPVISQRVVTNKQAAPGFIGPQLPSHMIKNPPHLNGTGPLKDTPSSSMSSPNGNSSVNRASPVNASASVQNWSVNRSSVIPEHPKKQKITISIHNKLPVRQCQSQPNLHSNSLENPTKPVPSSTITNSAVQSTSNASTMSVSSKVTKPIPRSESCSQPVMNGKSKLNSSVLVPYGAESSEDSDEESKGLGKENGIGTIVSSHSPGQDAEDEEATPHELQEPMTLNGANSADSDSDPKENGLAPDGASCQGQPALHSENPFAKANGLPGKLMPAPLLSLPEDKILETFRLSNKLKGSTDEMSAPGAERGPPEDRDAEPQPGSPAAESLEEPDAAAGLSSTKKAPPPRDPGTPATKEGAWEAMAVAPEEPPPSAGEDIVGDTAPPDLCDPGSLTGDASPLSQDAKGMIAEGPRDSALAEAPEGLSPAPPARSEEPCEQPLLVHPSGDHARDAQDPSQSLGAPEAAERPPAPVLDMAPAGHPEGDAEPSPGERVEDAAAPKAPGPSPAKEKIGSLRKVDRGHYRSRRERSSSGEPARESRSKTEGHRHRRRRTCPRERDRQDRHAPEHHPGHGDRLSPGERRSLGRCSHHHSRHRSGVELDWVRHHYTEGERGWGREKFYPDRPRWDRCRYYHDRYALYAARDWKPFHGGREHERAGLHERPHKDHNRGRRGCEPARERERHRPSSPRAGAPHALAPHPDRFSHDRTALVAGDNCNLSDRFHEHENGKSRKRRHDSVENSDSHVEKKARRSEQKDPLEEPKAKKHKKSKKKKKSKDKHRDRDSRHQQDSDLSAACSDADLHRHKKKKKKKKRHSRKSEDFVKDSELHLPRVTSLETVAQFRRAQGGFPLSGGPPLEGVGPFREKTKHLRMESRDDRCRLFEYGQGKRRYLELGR
Summary of the method: (§1)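 Average log2 ratios of fragment over vehicle were obtained by unpaired t-test from global-median-normalised Spectronaut label-free quantities. Proteins with ≥2 unique peptides were included. HEK293T lysate (495 µg per sample) was treated in triplicate with fragment at 200 µM or vehicle for 3 h, then with Biotin-Ahx-Ub-VS at 0.5 µM final for 1 h, and labelled DUBs were NeutrAvidin-enriched and run by diaPASEF LC-MS/MS.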

USP46 = USP46 (UniProt P62068)
Sequence of USP46 (P62068 whole entry): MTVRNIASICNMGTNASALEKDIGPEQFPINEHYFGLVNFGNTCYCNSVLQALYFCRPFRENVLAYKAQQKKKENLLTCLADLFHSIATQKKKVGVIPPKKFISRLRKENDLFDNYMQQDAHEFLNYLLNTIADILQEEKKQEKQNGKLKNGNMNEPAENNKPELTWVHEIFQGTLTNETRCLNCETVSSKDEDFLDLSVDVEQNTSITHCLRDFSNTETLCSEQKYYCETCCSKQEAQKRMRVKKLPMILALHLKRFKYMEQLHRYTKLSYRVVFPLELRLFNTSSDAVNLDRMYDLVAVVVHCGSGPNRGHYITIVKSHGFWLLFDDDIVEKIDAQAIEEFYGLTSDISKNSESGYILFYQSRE
Summary of the method: as §1

USP47 = target: T2, USP47 (UniProt Q96K76)
T2 sequence (whole entry): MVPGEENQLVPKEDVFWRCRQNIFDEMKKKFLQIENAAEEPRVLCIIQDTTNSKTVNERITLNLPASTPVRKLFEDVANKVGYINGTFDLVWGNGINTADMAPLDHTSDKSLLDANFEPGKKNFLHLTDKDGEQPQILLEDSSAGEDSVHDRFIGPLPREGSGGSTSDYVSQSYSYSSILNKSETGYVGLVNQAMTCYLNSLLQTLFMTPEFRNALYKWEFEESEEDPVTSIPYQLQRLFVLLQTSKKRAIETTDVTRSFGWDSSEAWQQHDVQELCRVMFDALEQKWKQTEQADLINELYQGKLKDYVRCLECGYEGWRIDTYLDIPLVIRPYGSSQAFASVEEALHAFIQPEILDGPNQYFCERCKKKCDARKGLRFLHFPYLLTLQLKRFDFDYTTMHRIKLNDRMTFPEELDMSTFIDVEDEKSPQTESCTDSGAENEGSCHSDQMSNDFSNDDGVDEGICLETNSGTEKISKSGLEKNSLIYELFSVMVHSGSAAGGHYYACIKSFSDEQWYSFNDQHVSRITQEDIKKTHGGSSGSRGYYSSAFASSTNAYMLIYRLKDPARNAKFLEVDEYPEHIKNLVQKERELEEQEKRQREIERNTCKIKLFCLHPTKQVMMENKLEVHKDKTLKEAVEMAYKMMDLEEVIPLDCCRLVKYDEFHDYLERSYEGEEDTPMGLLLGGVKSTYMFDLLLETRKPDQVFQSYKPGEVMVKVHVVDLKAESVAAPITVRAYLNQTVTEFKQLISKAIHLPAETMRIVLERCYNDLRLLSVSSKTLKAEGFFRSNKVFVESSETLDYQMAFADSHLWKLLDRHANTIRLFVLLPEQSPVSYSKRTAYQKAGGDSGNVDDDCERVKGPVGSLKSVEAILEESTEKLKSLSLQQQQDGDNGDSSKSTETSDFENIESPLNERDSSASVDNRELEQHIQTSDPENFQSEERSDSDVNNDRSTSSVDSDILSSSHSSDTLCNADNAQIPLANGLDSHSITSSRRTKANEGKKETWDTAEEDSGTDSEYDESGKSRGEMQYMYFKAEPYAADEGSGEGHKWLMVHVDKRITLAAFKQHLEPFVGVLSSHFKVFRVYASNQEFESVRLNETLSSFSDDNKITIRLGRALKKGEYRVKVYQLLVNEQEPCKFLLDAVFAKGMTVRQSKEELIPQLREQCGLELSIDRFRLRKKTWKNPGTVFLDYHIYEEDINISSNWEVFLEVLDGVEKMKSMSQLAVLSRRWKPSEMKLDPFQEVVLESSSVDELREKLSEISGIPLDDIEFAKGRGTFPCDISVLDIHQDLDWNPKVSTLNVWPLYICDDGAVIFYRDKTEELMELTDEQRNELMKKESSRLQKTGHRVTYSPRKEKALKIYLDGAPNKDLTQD
Summary of the method: as §1

USP48 = target: T3, USP48 (UniProt Q86UV5)
T3 sequence (whole entry): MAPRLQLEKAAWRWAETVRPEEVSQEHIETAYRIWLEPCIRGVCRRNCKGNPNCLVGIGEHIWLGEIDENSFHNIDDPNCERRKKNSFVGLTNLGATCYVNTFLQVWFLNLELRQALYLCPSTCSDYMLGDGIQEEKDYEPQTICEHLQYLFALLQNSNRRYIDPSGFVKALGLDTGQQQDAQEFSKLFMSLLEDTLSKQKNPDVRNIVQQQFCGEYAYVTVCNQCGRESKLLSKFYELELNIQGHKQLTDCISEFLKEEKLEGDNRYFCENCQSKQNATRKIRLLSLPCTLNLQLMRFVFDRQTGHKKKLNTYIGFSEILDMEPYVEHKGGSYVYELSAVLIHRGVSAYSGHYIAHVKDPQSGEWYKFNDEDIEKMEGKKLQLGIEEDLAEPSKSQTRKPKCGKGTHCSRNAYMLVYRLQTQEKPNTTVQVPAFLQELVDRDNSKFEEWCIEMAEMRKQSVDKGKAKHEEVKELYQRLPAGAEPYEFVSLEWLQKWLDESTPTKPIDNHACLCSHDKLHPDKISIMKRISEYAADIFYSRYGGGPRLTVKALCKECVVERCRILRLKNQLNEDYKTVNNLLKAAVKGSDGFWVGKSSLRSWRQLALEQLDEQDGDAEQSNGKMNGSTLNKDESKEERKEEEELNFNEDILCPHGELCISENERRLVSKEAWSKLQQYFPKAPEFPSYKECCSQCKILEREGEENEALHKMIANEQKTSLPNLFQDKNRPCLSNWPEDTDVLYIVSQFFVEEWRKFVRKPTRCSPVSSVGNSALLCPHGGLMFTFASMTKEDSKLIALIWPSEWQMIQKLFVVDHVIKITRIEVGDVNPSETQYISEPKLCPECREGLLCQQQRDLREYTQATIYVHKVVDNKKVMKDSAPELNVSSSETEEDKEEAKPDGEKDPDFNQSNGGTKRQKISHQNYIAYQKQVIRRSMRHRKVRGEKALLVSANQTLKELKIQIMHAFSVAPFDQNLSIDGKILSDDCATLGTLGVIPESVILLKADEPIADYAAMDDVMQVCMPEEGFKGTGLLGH
Summary of the method: as §1

USP5 = target: T4, USP5 (UniProt P45974)
T4 sequence (whole entry): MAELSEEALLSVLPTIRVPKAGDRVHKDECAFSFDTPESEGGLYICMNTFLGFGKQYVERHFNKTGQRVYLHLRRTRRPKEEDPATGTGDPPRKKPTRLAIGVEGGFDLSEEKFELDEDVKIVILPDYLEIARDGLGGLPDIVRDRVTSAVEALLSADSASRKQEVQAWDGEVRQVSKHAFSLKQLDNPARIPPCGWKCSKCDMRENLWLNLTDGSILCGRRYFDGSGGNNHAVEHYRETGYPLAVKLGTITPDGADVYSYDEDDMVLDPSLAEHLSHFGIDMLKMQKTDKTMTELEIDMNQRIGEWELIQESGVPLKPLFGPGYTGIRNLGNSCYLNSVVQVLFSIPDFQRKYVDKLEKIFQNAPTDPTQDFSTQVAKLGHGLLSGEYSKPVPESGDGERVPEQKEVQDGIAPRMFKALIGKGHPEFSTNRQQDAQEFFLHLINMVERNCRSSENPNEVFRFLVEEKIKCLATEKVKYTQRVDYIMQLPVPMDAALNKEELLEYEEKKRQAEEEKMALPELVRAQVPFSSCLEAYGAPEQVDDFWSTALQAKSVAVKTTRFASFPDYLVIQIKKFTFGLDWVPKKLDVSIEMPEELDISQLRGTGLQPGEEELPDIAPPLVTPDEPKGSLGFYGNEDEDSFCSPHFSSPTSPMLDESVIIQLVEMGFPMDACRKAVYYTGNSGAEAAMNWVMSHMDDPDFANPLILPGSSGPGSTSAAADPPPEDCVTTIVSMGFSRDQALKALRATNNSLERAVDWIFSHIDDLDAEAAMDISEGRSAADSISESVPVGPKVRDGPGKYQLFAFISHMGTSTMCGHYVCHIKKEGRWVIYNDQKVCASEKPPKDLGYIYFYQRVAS
Summary of the method: as §1

USP54 = USP54 (UniProt Q70EL1)
Summary of the method: as §1

USP7 = USP7 (UniProt Q93009)
Sequence of USP7 (Q93009 whole entry, looked up): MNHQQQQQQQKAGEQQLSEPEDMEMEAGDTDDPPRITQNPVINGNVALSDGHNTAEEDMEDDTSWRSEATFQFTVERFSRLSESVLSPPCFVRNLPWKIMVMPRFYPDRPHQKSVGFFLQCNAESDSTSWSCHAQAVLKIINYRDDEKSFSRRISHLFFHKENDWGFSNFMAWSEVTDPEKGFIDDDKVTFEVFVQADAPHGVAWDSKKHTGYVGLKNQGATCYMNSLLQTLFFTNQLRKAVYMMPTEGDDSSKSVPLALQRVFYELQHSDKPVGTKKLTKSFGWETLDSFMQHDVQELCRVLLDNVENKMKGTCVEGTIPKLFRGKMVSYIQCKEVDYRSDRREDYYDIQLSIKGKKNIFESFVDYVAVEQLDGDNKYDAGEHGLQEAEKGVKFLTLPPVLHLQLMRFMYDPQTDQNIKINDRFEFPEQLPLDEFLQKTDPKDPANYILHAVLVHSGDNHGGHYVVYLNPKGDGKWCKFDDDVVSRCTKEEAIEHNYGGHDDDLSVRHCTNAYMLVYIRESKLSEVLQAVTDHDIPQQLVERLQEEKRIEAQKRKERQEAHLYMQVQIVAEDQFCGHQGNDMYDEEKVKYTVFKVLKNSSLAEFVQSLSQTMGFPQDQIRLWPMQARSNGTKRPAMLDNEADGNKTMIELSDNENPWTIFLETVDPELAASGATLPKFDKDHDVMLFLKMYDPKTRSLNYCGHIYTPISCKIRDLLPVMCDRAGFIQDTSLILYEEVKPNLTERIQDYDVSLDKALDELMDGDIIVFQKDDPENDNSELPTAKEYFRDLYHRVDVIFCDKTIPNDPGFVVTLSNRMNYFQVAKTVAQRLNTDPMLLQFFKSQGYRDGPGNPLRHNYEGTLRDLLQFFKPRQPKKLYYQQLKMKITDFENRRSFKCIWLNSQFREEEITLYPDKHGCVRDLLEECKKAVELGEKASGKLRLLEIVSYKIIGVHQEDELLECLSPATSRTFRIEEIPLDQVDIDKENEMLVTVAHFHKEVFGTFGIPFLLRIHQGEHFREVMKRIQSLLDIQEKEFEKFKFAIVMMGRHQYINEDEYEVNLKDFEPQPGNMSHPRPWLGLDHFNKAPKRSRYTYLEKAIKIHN
Summary of the method: as §1

USP8 = target: T5, USP8 (UniProt P40818)
T5 sequence (whole entry): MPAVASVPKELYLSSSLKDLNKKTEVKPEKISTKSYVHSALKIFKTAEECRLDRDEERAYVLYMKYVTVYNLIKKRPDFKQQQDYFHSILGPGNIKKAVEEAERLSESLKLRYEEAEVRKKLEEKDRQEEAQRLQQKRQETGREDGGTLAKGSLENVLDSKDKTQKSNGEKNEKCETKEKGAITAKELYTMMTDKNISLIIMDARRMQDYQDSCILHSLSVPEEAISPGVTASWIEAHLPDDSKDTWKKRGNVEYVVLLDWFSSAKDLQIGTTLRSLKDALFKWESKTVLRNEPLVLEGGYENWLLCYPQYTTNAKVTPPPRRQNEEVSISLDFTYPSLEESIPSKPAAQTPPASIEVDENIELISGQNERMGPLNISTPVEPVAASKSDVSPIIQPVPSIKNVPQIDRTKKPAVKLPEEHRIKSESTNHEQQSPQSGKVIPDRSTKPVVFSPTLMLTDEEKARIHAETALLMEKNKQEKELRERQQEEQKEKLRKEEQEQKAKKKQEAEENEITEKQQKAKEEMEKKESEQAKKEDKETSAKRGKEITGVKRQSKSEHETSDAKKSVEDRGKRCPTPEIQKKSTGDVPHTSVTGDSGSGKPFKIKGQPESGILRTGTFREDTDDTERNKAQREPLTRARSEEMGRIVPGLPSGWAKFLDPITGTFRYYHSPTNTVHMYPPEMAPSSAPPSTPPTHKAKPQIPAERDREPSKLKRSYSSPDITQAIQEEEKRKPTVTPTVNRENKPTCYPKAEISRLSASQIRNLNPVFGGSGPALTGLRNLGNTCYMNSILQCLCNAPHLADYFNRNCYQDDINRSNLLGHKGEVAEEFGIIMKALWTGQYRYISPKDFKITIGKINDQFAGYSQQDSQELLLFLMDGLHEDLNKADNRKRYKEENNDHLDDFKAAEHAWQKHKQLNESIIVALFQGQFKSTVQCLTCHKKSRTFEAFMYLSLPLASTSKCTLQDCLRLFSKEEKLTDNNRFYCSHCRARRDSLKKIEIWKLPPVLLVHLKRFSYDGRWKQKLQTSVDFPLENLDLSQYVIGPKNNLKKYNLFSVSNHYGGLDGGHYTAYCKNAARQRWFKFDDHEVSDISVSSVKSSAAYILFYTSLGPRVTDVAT
Summary of the method: as §1

USP9X = USP9X (UniProt Q93008)
Sequence of USP9X (Q93008 whole entry): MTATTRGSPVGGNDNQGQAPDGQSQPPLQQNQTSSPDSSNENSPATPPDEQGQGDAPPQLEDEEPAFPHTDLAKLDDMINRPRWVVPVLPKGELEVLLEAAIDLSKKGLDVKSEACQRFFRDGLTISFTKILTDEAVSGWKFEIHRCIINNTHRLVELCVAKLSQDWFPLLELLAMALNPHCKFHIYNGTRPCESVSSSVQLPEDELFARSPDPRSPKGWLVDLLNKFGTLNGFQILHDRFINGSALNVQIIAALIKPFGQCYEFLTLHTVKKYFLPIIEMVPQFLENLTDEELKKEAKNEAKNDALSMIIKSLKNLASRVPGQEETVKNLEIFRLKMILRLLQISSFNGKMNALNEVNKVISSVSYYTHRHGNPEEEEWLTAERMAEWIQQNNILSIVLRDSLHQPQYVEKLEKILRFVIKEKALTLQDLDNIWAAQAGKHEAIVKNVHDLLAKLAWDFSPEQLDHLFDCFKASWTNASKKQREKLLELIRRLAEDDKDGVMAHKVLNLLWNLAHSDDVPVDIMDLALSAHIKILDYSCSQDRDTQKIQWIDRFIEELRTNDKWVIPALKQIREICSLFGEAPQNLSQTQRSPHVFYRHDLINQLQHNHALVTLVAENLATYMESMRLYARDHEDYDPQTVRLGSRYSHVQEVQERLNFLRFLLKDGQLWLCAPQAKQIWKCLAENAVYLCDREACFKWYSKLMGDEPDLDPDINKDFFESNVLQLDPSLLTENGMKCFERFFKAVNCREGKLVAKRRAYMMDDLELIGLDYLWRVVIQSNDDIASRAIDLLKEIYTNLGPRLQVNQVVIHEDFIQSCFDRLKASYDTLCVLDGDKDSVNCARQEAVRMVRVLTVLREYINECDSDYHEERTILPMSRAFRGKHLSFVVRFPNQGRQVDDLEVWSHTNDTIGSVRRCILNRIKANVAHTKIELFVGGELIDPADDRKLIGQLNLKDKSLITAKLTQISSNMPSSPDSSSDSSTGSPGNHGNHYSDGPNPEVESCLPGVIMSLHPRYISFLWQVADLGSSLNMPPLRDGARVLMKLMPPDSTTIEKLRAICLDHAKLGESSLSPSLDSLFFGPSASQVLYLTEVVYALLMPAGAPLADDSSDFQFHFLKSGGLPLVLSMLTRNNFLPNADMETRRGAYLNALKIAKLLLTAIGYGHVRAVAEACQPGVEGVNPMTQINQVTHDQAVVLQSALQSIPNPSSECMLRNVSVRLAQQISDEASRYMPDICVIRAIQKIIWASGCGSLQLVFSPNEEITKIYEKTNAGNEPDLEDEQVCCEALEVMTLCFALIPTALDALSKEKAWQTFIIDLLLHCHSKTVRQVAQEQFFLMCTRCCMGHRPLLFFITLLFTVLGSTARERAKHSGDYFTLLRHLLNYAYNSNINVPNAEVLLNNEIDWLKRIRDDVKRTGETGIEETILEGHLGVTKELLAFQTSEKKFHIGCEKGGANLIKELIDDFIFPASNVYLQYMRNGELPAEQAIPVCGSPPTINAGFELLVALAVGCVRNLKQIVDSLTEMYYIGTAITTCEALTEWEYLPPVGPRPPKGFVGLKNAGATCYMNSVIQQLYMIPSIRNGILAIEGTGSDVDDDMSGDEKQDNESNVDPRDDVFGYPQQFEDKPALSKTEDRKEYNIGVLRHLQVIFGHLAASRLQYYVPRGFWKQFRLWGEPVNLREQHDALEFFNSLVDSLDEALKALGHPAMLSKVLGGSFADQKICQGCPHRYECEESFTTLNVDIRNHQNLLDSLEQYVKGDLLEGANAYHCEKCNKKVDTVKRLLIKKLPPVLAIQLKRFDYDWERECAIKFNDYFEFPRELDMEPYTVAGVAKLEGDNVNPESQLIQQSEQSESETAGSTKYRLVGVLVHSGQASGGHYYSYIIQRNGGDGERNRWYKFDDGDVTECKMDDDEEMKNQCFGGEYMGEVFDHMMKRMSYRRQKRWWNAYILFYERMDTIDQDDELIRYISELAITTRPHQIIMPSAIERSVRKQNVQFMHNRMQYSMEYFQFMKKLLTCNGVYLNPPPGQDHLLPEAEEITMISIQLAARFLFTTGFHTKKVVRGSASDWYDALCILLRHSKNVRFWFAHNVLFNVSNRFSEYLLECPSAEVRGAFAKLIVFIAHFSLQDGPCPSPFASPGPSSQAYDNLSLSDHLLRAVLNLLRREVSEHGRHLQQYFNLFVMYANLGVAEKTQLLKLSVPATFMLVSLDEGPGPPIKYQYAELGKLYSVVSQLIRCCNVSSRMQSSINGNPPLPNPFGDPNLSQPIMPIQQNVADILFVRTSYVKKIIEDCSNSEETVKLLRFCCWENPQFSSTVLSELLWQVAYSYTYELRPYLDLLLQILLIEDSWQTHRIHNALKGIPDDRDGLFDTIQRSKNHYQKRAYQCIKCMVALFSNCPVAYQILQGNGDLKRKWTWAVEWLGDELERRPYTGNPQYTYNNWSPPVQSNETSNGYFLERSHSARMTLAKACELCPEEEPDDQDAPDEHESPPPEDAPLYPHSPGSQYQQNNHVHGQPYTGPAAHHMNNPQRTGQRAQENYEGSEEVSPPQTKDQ
Summary of the method: as §1

UniProt O00487 = target: UniProt O00487
Sequence of UniProt O00487 (O00487 whole entry): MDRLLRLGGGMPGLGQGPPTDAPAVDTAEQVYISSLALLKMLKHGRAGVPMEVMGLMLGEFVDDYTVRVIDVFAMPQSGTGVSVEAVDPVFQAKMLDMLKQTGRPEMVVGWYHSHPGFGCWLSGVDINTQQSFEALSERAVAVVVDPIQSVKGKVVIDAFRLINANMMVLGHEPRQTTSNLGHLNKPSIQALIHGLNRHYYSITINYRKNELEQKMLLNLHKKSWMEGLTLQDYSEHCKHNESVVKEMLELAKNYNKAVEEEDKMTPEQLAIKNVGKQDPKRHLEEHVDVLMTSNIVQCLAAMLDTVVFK
Summary of the method: as §1

Measured: log2 ratio of Biotin-Ahx-Ub-VS probe labelling

Cc1n[nH]c(=O)c2c(NC(=O)CCl)oc(C)c12
inactive: USP42 0.339 | USP46 -0.0434 | USP47 0.166 | USP48 -0.0393 | USP5 -0.00864 | USP54 -0.153 | USP7 -0.0198 | USP8 -0.29 | USP9X -0.056 | UniProt O00487 -0.0655
